# Compound activity as filed in PubChem BioAssay.
# RGS12 GoLoco inh = RGS12 GoLoco-Gai1 interaction inhibition | P63096 | Gai1:RGS12 GoLoco peptide FP, rhodamine, 10 min | Potency, µM (series often up to 61.6 µM), for inactives: top-dose activity, negative = inhibition, most hits filed as inhibitors | hit rate 0.44% among 230,000; active = well fitted inhibition curve with a large enough effect, not every such curve was filed as active; inactive = no such curve, though single readings can be large or run the other way; also: potency is read from the fitted curve at half-maximal effect; % is scaled to controls: 0 for no effect and ±100 for the full control effect; nearly all actives have a fitted effect of over 30% in size
# CBFb RUNX1 block = inhibitors of human CBF-beta and RUNX1 interaction; Q01196+Q13951; AlphaScreen CBFb-His/RUNX1-biotin binding, biochemical; Potency, µM (highest dose often 59.8 µM), for the others: top-dose activity, negative = inhibition, usual class: inhibitors; 230,000 tested, under 10 active; AID 1477; also: % of control where 0% means no effect
#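 CBFb-His/RUNX1-biotin, 30 nM each, preincubated 20 min RT; compound 15 min RT; Ni + streptavidin beads 50 ng each, 90 min RT; AlphaScreen read.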
# ERG-DNA inh = blocks human ERG Ets domain binding to DNA; P11308; fluorescence polarization, His-ERG Ets domain / labelled DNA; Potency, µM (top dose mostly 76.9 µM), for the others: at the top dose FP activity, negative = inhibition, hits mostly inhibitors; hit rate 0.028% among 370,000; AID 624246; active = well fitted inhibition curve with a large enough effect in the polarisation, with a control signal flat; inconclusive = small, poorly fitted or top-dose-only effect, or effect the other way, or a change in a side signal; inactive = no such curve, though single readings can be large or run the other way; the % refers to the polarisation;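 also: polarization taken with two DNA probes labelled with fluorescein and Texas red; potency is read from the fitted curve at half-maximal effect; % of control where 0% means no effect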
# Target sequence (P11308 whole entry, looked up, the tested form may be a part): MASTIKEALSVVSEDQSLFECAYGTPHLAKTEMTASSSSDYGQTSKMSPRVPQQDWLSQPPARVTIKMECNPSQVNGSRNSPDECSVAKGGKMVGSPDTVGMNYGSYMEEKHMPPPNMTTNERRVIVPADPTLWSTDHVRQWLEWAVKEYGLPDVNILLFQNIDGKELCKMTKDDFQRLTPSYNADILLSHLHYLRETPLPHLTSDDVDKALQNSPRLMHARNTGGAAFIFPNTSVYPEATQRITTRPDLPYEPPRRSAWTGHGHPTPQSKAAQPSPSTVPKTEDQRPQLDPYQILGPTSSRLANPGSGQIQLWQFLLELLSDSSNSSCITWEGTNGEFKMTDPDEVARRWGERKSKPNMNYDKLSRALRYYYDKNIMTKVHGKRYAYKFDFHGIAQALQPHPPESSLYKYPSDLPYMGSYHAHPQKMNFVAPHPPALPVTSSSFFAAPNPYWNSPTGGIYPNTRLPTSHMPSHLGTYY
#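 His-tagged ERG Ets domain (1 uM in the protein solution; 300mM KCl, 50mM Tris-HCl, 1mM EDTA, 1mM DTT, pH 7.5) received compound, then a probe mix of 5 nM fluorescein-DNA and 100nM Texas-615-DNA. Fluorescence polarization was read for both dyes.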
# TRb SRC2 PPI = inhibitors of human thyroid hormone receptor beta-SRC2 interaction; P10828; TRbeta-SRC2 peptide binding, fluorescence polarization; receptor liganded with 1 µM T3; Potency, µM (top dose mostly 106 µM), for inactives: top-dose activity change, negative = inhibition, actives largely listed as inhibitors; hit rate 0.065% among 280,000; AID 1469;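 also: potency is read from the fitted curve at half-maximal effect; plate controls were bound peptide for no effect and peptide without receptor for full effect; nearly all actives have a fitted effect of over 50% in size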
#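 Compounds were added to 0.6 uM TRb ligand-binding domain and 20 nM Texas Red-labeled SRC2 peptide in Tris buffer containing 1 uM T3, incubated 5 hr at ambient temperature, then read by fluorescence polarization.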
# TexasRed fluor = alters Texas Red total fluorescence, flagging assay interference. TRb/SRC2 Texas Red total fluorescence interference. Potency, µM (highest dose often 106 µM), for the others: at the highest dose fluorescence change, negative = quenching. hit rate 0.29% among 280,000. AID 1479; active = well fitted curve in either direction with a large enough effect; inconclusive = small, poorly fitted or top-dose-only effect; also: potency is read from the fitted curve at half-maximal effect; % is scaled to controls: 0 for no effect and ±100 for the full control effect
#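 Human TRβ ligand-binding domain (0.6 uM) and Texas Red SRC2 peptide (20 nM) in Tris buffer with 1 uM T3 and 5% DMSO were incubated with pinned compound for 5 hr at ambient temperature. Total fluorescence was computed as S + 2P (555/632 nm).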
# An asterisk follows results filed as active; i = inactive; ? = inconclusive; . = no result given; [ ] = dose if it differs, or a comment. The full list was thinned out, with hits kept by preference. Unless noted, calls follow the shape of the dose curve; as a rule, active = well fitted curve in the direction sought with a large enough effect; inconclusive = small, poorly fitted or top-dose-only effect, or another doubt; inactive = no such curve, though single readings can be large; an effect the other way counts as inactive or inconclusive.
SMILES,RGS12 GoLoco inh,CBFb RUNX1 block,ERG-DNA inh,TRb SRC2 PPI,TexasRed fluor
CN(C)c1ccc(NC(=O)c2ccc3nsnc3c2)cc1,13µM*,-10%,3%,-9%,-6%
O=C(NCC1CCCO1)c1ccccc1 (centres undefined),3%,-11%,-11%,-23%,1%
C[n+]1cccc(CNC(=O)/C=N/O)c1,14µM*,4%,-2%,5%,2%
Cc1cc(C)cc(N=C2NC(=O)/C(=C/c3cccs3)S2)c1,1.8µM*,-16%,-2%,0%,-7%
Fc1ccc(-c2noc3ncnc(N4CCCCC4)c23)cc1,.,.,4%,-24%,89µM*[quencher]
Cc1ccccc1NC(NC(=O)OCCn1c([N+](=O)[O-])cnc1C)C(Cl)(Cl)Cl (centres undefined),-3%,-7%,2%,-26%[53 µM],7.1µM*[quencher]
C=CC(=O)OCCOCC(CC)(COCCOC(=O)C=C)COCCOC(=O)C=C,.,.,.,?,1%[201 µM]
O=C1OC2(c3cc(I)c(O)c(I)c3Oc3c2cc(I)c(O)c3I)c2c(Cl)c(Cl)c(Cl)c(Cl)c21,.,.,.,25µM*,7.1µM*[fluorescent]
N#Cc1cccc(-c2nc3cnc(N4CCOCC4)nc3n(C[C@H]3CCCO3)c2=O)c1,7%,.,.,.,.
O=C(CS(=O)(=O)c1cccc2nsnc12)NCc1ccc(Cl)cc1,.,.,7%,-18%,1.8µM*[quencher]
CC(C)[N+](C)(C)CC#CC(O)(c1ccccc1)c1ccccc1,3.2µM*,5%,-1%,-9%,-7%
CC1CCC(C(C)C)C(OCC(O)C[N+]2(C)CCCCC2)C1 (centres undefined),6%,6%,26%,1%,1%
CN=c1nc(-c2ccccc2)n(-c2ccccc2)s1,5µM*,-10%,-9%,3%,2%
CCOc1ccccc1NC(=O)CN(CCc1ccccc1)S(=O)(=O)c1ccc(C)cc1,.,.,0%,-12%,0.032µM*[quencher]
CC(=O)/C=C/c1ccccc1O,2%,4%,-5%,-1%,-4%
CCOC(=O)c1cc(CC)sc1NC(=O)COC(=O)c1ccccn1,.,.,-4%,.,.
O=C(O)CCCCCCCCCCC(=O)O,.,.,.,7%[201 µM],1%[201 µM]
CC(C)CCCCOC(=O)c1ccccc1C(=O)OCCCCC(C)C,.,.,.,1%[201 µM],-3%[201 µM]
O=C1C=CC(=O)c2c(O)c(Cl)c(Cl)c(O)c21,0.35µM*,.,.,-6%,?
O=C(CSc1nnc(-c2ccccc2)o1)c1ccc2c(c1)OCCO2,-4%,1%,9%,9%,1%
N#Cc1cccc(-c2nc3cnc(N4CCOCC4)nc3n(Cc3ccc(F)cc3)c2=O)c1,0%,.,.,.,.
CC1=C(C(=O)Nc2ccc(C)cc2Cl)C2(CCCCCC2)OC1=O,.,.,1%,9%,11%
Fc1ccccc1-c1nc2ccccc2[nH]1,16%,1%,0%,-5%[53 µM],0%[53 µM]
CCN(CC)c1ccc(/C=C/C(=O)C2C(=O)C=C(C)OC2=O)cc1 (centres undefined),i,-4%,135%,?,32µM*[fluorescent]
Cn1c(-n2cccc2)c(-c2c(-c3ccccc3)[nH]c3c2c(=O)n(C)c(=O)n3C)c(=O)n(C)c1=O,.,.,-1%,-11%,25119µM*[quencher]
C=CCOc1c(Cl)cc(CNc2ccc(N(C)C)cc2)cc1OC,22µM*,-1%,-21%,9%,-2%
C=Cc1c(C)/c2[n-]/c1=C\c1[n-]c(c(CC)c1C)/C=c1\[n-]c3c(c1C)C(=O)C(C(=O)[O-])C=3c1[n-]c(c(C)c1CCC(=O)[O-])\C=2.[Cu].[Na+].[Na+] (centres undefined),-5%,.,.,45µM*,25µM*[quencher]
CC(C)=CC(=O)N1CCCC(N2CCN(c3ccc(F)cc3)CC2)C1 (centres undefined),.,.,5%,.,.
CC1=CC2=C(OC1N(C)C)c1cccc3cccc(c13)C2=O (centres undefined),18µM*,-23%,6%,40µM*,21%
Cn1c(SCC(=O)N2CCCC2)nnc1-c1ccc(S(=O)(=O)N2CCCC2)cc1,12%,-3%,-8%,-7%,1%
